{"source": "PubChem BioAssay (NCI)", "note": "Several values for one entry are separate records, joined by “and”; a condition that tells them apart may be missing. Equal entries are not always repeated. The panel holds about 83,000 compounds, 20% with a hit somewhere; the sample as a whole holds those more often.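 Testing used 96-well plates and a 48-hour single-concentration exposure. Example: -40 means 40% of the starting cells died.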 Activity calls are given as the source filed them. Rule for the calls: active = growth percent below 10; inactive = the rest."}
{"test_system": "MCF7 breast", "assay": "NCI-60 one-dose screen, 48 h (100 = growth as untreated, 0 = no growth, -100 = all killed)", "conditions": "10 µM unless noted"}
{"compound": "COc1cc(-c2nc(SC)nc3c2CCc2ccccc2-3)cc(OC)c1OC", "growth": "19.3% [100 µM] (inactive) and 8.46% [100 µM] (active)"}
{"compound": "Fc1ccc(Nc2nc(Cl)c3[nH]cnc3n2)cc1Cl", "growth": "53.5% [100 µM] (inactive) and 7.87% [100 µM] (active)"}
{"compound": "C/C=C1\\NC(=O)[C@H]2CSSCCC=C[C@H](CC(=O)N[C@H](C(C)C)C(=O)N2)OC(=O)[C@H](C(C)C)NC1=O", "growth": "-73.3% [0.1 µM] (active) and -95.5% [0.1 µM] (active)"}
{"compound": "N#CC1(C#N)C2CCCCC23OC(=N)C1(C#N)C(c1ccccc1)O3", "note": "(stereo not drawn)", "growth": "-47% [100 µM] (active)"}
{"compound": "NC(N)=Nc1ccc(CC(N)C(=O)O)cc1", "note": "(stereo not drawn)", "growth": "93.7% [12.5 µM] (inactive) and 76.9% [12.5 µM] (inactive)"}
{"compound": "O=C1NC(N/N=C\\C(O)C(O)C(O)C(O)CO)=N/C1=C\\c1ccc(Cl)cc1", "note": "(stereo not drawn)", "growth": "58.4% [100 µM] (inactive) and 13.9% [100 µM] (inactive)"}
{"compound": "CNc1nc2c(C)ccc3[nH]c(N(C)C)nc3c-2n1", "growth": "8.99% [100 µM] (active) and 1.25% [100 µM] (active)"}
{"compound": "O=C1c2cccnc2-c2nccc3ccnc1c23", "growth": "-90.9% [100 µM] (active) and -100% [100 µM] (active)"}
{"compound": "O=C1NC(N/N=C\\c2ccccc2)=N/C1=C/c1ccccc1", "growth": "-46% [100 µM] (active) and -100% [100 µM] (active)"}
{"compound": "COc1cc(Oc2c(C)c(Cl)c(OC)c(Cl)c2OC)c2c(c1Cl)COC2=O", "growth": "-6.77% [100 µM] (active) and -26.7% [100 µM] (active)"}
{"compound": "N#CC(=S)Nc1ccc(F)cc1", "growth": "13.1% [100 µM] (inactive) and -70.2% [100 µM] (active)"}
{"compound": "Cc1ccc(OC2CC(n3cnc4ncnc(Cl)c43)OC2Oc2ccc(C)cc2)cc1", "note": "(stereo not drawn)", "growth": "8.44% [100 µM] (active) and -95.4% [100 µM] (active)"}
{"compound": "NNc1[nH]c(=S)[nH]c1C(N)=O", "growth": "98.4% [100 µM] (inactive) and 70.9% [100 µM] (inactive)"}
{"compound": "CC(=N\\N=C\\c1ccccn1)/C(C)=N/N=C/c1ccccn1", "growth": "76.4% [100 µM] (inactive) and 78.5% [100 µM] (inactive)"}
{"compound": "CCCCCCCCOC(=O)C12Oc3ccc(-c4ccc5c(c4O)C(O)=C4C(=O)CC(C)C(O)C4(C(=O)OCCCCCCCC)O5)c(O)c3C(O)=C1C(=O)CC(C)C2O", "note": "(stereo not drawn)", "growth": "-22.3% [100 µM] (active) and -100% [100 µM] (active)"}
{"compound": "COc1ccc2c(=O)c(-c3cc4c(cc3OC)OCO4)coc2c1", "growth": "74% [100 µM] (inactive) and 47.3% [100 µM] (inactive)"}
{"compound": "COc1cc2c(c3c1c(=O)c1ccccc1n3C)C=C([N+](=O)[O-])C(C)(C)O2", "growth": "9.29% [100 µM] (active) and -100% [100 µM] (active)"}
{"compound": "Cc1ccc(/C=N/Nc2nc3ccccc3s2)s1", "growth": "2.03% [100 µM] (active) and 4.5% [100 µM] (active)"}
{"compound": "N#Cc1n[nH]n(-c2ccccc2)c1=O", "growth": "95% [100 µM] (inactive) and 80.4% [100 µM] (inactive)"}
{"compound": "COC(=O)/C(=N\\NC(=S)NN)C(C(=O)OC)C(=O)C(=O)Nc1cccc(C(F)(F)F)c1", "note": "(stereo not drawn)", "growth": "63.8% [100 µM] (inactive) and 8.67% [100 µM] (active)"}
{"compound": "COC(=O)C(Cc1nc2ccccc2[nH]c1=O)C(=O)C(=O)Nc1cc(C(F)(F)F)ccc1Cl", "note": "(stereo not drawn)", "growth": "-91.8% [100 µM] (active) and 0% [100 µM] (active)"}
{"compound": "O=C(O)c1n[nH]nc1Cl", "growth": "94.1% [100 µM] (inactive) and 80.7% [100 µM] (inactive)"}
{"compound": "CC/C(Cl)=N\\OC(=O)Nc1ccc(OC)cc1", "growth": "-75.9% [100 µM] (active) and -79.9% [100 µM] (active)"}
{"compound": "C=C(C)C1CC2(C)C(C)CC(OC(=O)/C(C)=C\\C)CC2C(OC(=O)/C(C)=C\\C)C1O", "note": "(stereo not drawn)", "growth": "-15.7% [100 µM] (active) and -14.3% [100 µM] (active)"}
{"compound": "CCOc1cc2c(cc1O)C=C[C@@H]1[C@@H]2CC[C@]2(C)[C@@H](O)CC[C@@H]12", "growth": "-21% [100 µM] (active) and -100% [100 µM] (active)"}
{"compound": "C/C(O)=C/c1nc2sc(C)c(C)c2c(=O)s1", "growth": "10.6% [100 µM] (inactive) and 6.54% [100 µM] (active)"}
{"compound": "COc1ccc2c(c1)N(C(C)=O)CN1C(=O)CCC21", "note": "(stereo not drawn)", "growth": "86.1% [100 µM] (inactive) and 85.1% [100 µM] (inactive)"}
{"compound": "O=C1CC(c2ccccc2)NCCCCN2CC(CN1)C(C(O)c1ccccc1)C2=O", "note": "(stereo not drawn)", "growth": "97.3% [100 µM] (inactive) and 76% [100 µM] (inactive)"}
{"compound": "Cc1ccc(/C=N/Nc2nncc3ccccc23)s1", "growth": "19% [100 µM] (inactive) and 4.27% [100 µM] (active)"}
{"compound": "CC1CC2(OC2C)C(=O)OC2CCN(C)C/C=C(/COC(=O)C1(C)O)C2=O", "note": "(stereo not drawn)", "growth": "91.6% [100 µM] (inactive) and 82.5% [100 µM] (inactive)"}
{"compound": "COc1ccc2c(C)cc(N/N=C/c3ccc(C)s3)nc2c1", "growth": "-55.5% [100 µM] (active) and -100% [100 µM] (active)"}
{"compound": "C=C1C(=O)OC2/C=C(\\CO)CC/C=C(\\CO)CC(OC(=O)C(C)C)C12", "note": "(stereo not drawn)", "growth": "-82.7% [100 µM] (active) and -70% [100 µM] (active)"}
{"compound": "O=C(O)CCCC(=O)Nn1c(Cc2ccc(Cl)cc2)n[nH]c1=O", "growth": "78.3% [100 µM] (inactive) and 78.8% [100 µM] (inactive)"}
{"compound": "CNC(=S)c1nnsc1N", "growth": "19% [100 µM] (inactive) and 0.417% [100 µM] (active)"}
{"compound": "COc1cc(C)c2c(c1C=O)Oc1c(c(C)c(O)c3c1C(O)OC3=O)OC2=O", "note": "(stereo not drawn)", "growth": "1.49% [100 µM] (active) and 87.3% [100 µM] (inactive)"}
{"compound": "N#C/C=C1\\C=CC(O)C(O)C1OC1OC(CO)C(O)C(O)C1O", "note": "(stereo not drawn)", "growth": "92.7% [100 µM] (inactive) and 74.4% [100 µM] (inactive)"}
{"compound": "C=C(C)C(=O)OC1CC2(C)OC(=CC2=O)C(C)CC2OC(=O)C(=C)C12", "note": "(stereo not drawn)", "growth": "-77.3% [100 µM] (active)"}
{"compound": "CC(C)(C)c1cc(C2COC(=O)COCCOCC(=O)OCCOCCO2)cc(C(C)(C)C)c1O", "note": "(stereo not drawn)", "growth": "70.6% [100 µM] (inactive) and 74.1% [100 µM] (inactive)"}
